PubChem BioAssay AID1159580 (chemical genetic matrix, 2015)
Several values for one entry are separate records, joined by “and”; a condition that tells them apart may be missing. Identical values can stand only once. Out of some 5,500 compounds screened, about 2,000 (36%) were called active. Inconclusive results (about 18%) are left out. Cut-off read from the data, not from the text of the source: active = normalized growth mostly below about 0.91 (no sharp cut-off); inconclusive = no clear call, values can overlap the other calls; inactive = mostly above about 0.92. The list shows a part of the results.

Assay: chemical genetic growth profiling, strain panel (AID 1159580);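 note: tested at 20 µM; growth read once vehicle control cultures reached saturation at 30 °C; 1 = growth at the plate median or of vehicle wells; lower values mean less growth of the strain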
Settings: S. cerevisiae deletion strains, growth OD

Measured: normalized growth

Nc1ncnc2c1ncn2C1C[C@H](O)[C@@H](CO)O1 (some centres not stated)
0.995 (inactive) and 0.849 (active): locus YHR030C, strain SLT2, stronger effect = lower value
active: locus YLR113W, strain HOG1, stronger effect = lower value 0.845
inactive: locus YAL013W, strain DEP1, stronger effect = lower value 0.998 | locus YAL021C, strain ccr4, stronger effect = lower value 1.03 | locus YAL026C, strain drs2, stronger effect = lower value 1.02 | locus YAL030W, strain snc1, stronger effect = lower value 1.01 | locus YBL061C, strain skt5, stronger effect = lower value 1.01 | locus YBR009C, strain hhf1, stronger effect = lower value 1.02 | locus YBR021W, strain FUR4, stronger effect = lower value 1.02 | locus YBR023C, strain chs3, stronger effect = lower value 1 | locus YBR171W, strain sec66, stronger effect = lower value 1.03 | locus YBR229C, strain ROT2, stronger effect = lower value 0.962 | locus YBR231C, strain swc5, stronger effect = lower value 1.01 | locus YBR279W, strain paf1, stronger effect = lower value 1.01 | locus YCL011C, strain gbp2, stronger effect = lower value 1.02 | locus YCL016C, strain dcc1, stronger effect = lower value 1.01 | locus YCL029C, strain bik1, stronger effect = lower value 0.998 | locus YCL061C, strain MRC1, stronger effect = lower value 1.02 | locus YCL069W, strain vba3, stronger effect = lower value 1.01 | locus YCR088W, strain abp1, stronger effect = lower value 1.01 | locus YDL005C, strain med2, stronger effect = lower value 1.02 | locus YDL035C, strain GPR1, stronger effect = lower value 0.99 | locus YDL040C, strain nat1, stronger effect = lower value 1.01 | locus YDL074C, strain BRE1, stronger effect = lower value 1.01 | locus YDL101C, strain DUN1, stronger effect = lower value 0.99 | locus YDL185W, strain tfp1, stronger effect = lower value 0.986 | locus YDL192W, strain arf1, stronger effect = lower value 1 | locus YDR001C, strain nth1, stronger effect = lower value 1.01 | locus YDR069C, strain doa4, stronger effect = lower value 1.02 | locus YDR101C, strain arx1, stronger effect = lower value 1.04 | locus YDR137W, strain rgp1, stronger effect = lower value 1.02 | locus YDR159W, strain sac3, stronger effect = lower value 1.03 | locus YDR162C, strain NBP2, stronger effect = lower value 0.984 | locus YDR195W, strain ref2 0.994 | locus YDR297W, strain sur2, stronger effect = lower value 1.01 | locus YDR318W, strain mcm21, stronger effect = lower value 0.968 | locus YDR334W, strain swr1, stronger effect = lower value 1.01 | locus YDR335W, strain msn5, stronger effect = lower value 1 | locus YDR388W, stronger effect = lower value 0.993 | locus YDR392W, strain spt3, stronger effect = lower value 1.01 | locus YDR502C, strain sam2, stronger effect = lower value 0.991 | locus YEL003W, strain gim4, stronger effect = lower value 1.02 | locus YEL037C, strain rad23, stronger effect = lower value 1 | locus YEL061C, strain CIN8 (second series), stronger effect = lower value 1.02 | locus YEL061C, strain CIN8, stronger effect = lower value 1 | locus YER015W, strain faa2, stronger effect = lower value 1.01 | locus YER016W, strain bim1, stronger effect = lower value 1.02 | locus YER110C, stronger effect = lower value 0.993 | locus YER111C, strain swi4, stronger effect = lower value 1.02 | locus YER155C, strain BEM2 (second series), stronger effect = lower value 1.03 | locus YER155C, strain BEM2, stronger effect = lower value 0.998 | locus YER167W, strain BCK2, stronger effect = lower value 0.996 | locus YFR010W, strain ubp6, stronger effect = lower value 1.01 | locus YGL078C, strain dbp3, stronger effect = lower value 0.997 | locus YGL086W, strain mad1, stronger effect = lower value 1.06 | locus YGL167C, strain pmr1, stronger effect = lower value 1.02 | locus YGL173C, strain kem1, stronger effect = lower value 1.02 | locus YGL227W, strain vid30, stronger effect = lower value 1.01 | locus YGL240W, strain doc1, stronger effect = lower value 1.02 | locus YGL248W, strain PDE1, stronger effect = lower value 0.981 | locus YGL253W, strain hxk2, stronger effect = lower value 1.02 | locus YGR135W, strain pre9, stronger effect = lower value 0.98 | locus YGR252W, strain gcn5, stronger effect = lower value 0.953 | locus YHR013C, strain ard1, stronger effect = lower value 1.01 | locus YHR027C, strain rpn1, stronger effect = lower value 1 | locus YHR079C, strain IRE1 (second series), stronger effect = lower value 0.99 | locus YHR079C, strain IRE1, stronger effect = lower value 0.872 | locus YHR094C, strain hxt1, stronger effect = lower value 0.987 | locus YHR129C, strain ARP1, stronger effect = lower value 0.989 | locus YHR142W, strain chs7, stronger effect = lower value 1.02 | locus YHR200W, strain rpn10, stronger effect = lower value 0.987 | locus YIL066C, strain RNR3, stronger effect = lower value 0.986 | locus YIL073C, strain SPO22, stronger effect = lower value 0.994 | locus YIL125W, strain kgd1, stronger effect = lower value 0.994 | locus YIR030C, strain dcg1, stronger effect = lower value 0.991 | locus YJL092W, strain hpr5, stronger effect = lower value 1.01 | locus YJL095W, strain BCK1 (second series), stronger effect = lower value 1.01 | locus YJL095W, strain BCK1, stronger effect = lower value 0.989 and 0.886 | locus YJL115W, strain asf1, stronger effect = lower value 1.01 | locus YJL129C, strain trk1, stronger effect = lower value 1.03 | locus YJL134W, strain LCB3, stronger effect = lower value 0.996 | locus YJL154C, strain vps35, stronger effect = lower value 1.02 | locus YJL164C, strain tpk1, stronger effect = lower value 1.01 | locus YJL166W, strain qcr8, stronger effect = lower value 1.03 | locus YJL168C, strain set2, stronger effect = lower value 0.995 | locus YJL187C, strain SWE1 (second series), stronger effect = lower value 0.99 | locus YJL187C, strain SWE1, stronger effect = lower value 1.01 | locus YJR043C, strain POL32, stronger effect = lower value 0.996 | locus YJR066W, strain TOR1, stronger effect = lower value 0.853 | locus YKL009W, strain mrt4, stronger effect = lower value 0.987 | locus YKL068W, stronger effect = lower value 0.991 | locus YKL085W, strain MDH1 (second series), stronger effect = lower value 0.997 | locus YKL085W, strain MDH1, stronger effect = lower value 0.997 | locus YKL160W, strain elf1, stronger effect = lower value 1.01 | locus YKL190W, strain CNB1, stronger effect = lower value 0.993 | locus YKR001C, strain vps1, stronger effect = lower value 1.01 | locus YKR026C, strain gcn3, stronger effect = lower value 1.02 | locus YKR091W, strain srl3, stronger effect = lower value 1.01 | locus YLL001W, strain dnm1, stronger effect = lower value 1.02 | locus YLL026W, stronger effect = lower value 1.01 | locus YLL041C, strain sdh2, stronger effect = lower value 1.02 | locus YLR027C, strain aat2, stronger effect = lower value 1.02 | locus YLR039C, strain RIC1, stronger effect = lower value 1.04 | locus YLR058C, strain SHM2, stronger effect = lower value 0.985 | locus YLR102C, strain apc9, stronger effect = lower value 0.999 | locus YLR221C, strain rsa3, stronger effect = lower value 1.01 | locus YLR258W, strain gsy2, stronger effect = lower value 1.01 | locus YLR262C, strain YPT6 (second series), stronger effect = lower value 0.998 | locus YLR262C, strain YPT6, stronger effect = lower value 1.04 | locus YLR268W, strain sec22, stronger effect = lower value 1.04 | locus YLR320W, strain mms22, stronger effect = lower value 1.03 | locus YLR330W, strain CHS5, stronger effect = lower value 0.994 | locus YLR342W, strain FKS1 (second series), stronger effect = lower value 1.02 | locus YLR342W, strain FKS1, stronger effect = lower value 1.03 | locus YLR357W, strain rsc2, stronger effect = lower value 1.01 | locus YLR370C, strain arc18, stronger effect = lower value 1.02 | locus YLR371W, strain rom2, stronger effect = lower value 0.98 | locus YLR384C, strain iki3, stronger effect = lower value 1.01 | locus YLR418C, strain cdc73, stronger effect = lower value 0.966 | locus YML016C, strain PPZ1, stronger effect = lower value 0.997 | locus YML032C, strain rad52, stronger effect = lower value 0.966 | locus YML120C, strain ndi1, stronger effect = lower value 1.01 | locus YML124C, strain tub3, stronger effect = lower value 0.99 | locus YMR058W, strain fet3, stronger effect = lower value 1.02 | locus YMR078C, strain ctf18, stronger effect = lower value 0.993 | locus YMR125W, strain sto1, stronger effect = lower value 1.01 | locus YMR129W, stronger effect = lower value 1.01 | locus YMR205C, strain PFK2, stronger effect = lower value 1.05 | locus YMR223W, strain ubp8, stronger effect = lower value 0.986 | locus YMR231W, strain pep5, stronger effect = lower value 0.991 | locus YMR307W, strain GAS1, stronger effect = lower value 0.988 | locus YNL067W, strain RPL9B, stronger effect = lower value 0.995 | locus YNL071W, strain lat1, stronger effect = lower value 1.02 | locus YNL153C, strain GIM3, stronger effect = lower value 0.987 | locus YNL183C, strain NPR1, stronger effect = lower value 0.855 | locus YNL209W, strain ssb2, stronger effect = lower value 1.01 | locus YNL233W, strain BNI4, stronger effect = lower value 1 | locus YNL248C, strain rpa49, stronger effect = lower value 1.01 | locus YNL250W, strain rad50, stronger effect = lower value 0.987 | locus YNL271C, strain bni1, stronger effect = lower value 0.992 | locus YNL298W, strain CLA4, stronger effect = lower value 0.989 | locus YNL307C, strain MCK1, stronger effect = lower value 1.01 | locus YNL322C, strain KRE1 (second series), stronger effect = lower value 1.02 | locus YNR049C, strain mso1, stronger effect = lower value 1.01 | locus YNR052C, strain pop2, stronger effect = lower value 0.985 | locus YOL012C, strain htz1 0.909 | locus YOL147C, strain pex11, stronger effect = lower value 0.995 | locus YOR001W, strain rrp6, stronger effect = lower value 1.02 | locus YOR061W, strain CKA2, stronger effect = lower value 0.967 | locus YOR069W, strain VPS5, stronger effect = lower value 1 | locus YOR070C, strain gyp1, stronger effect = lower value 0.999 | locus YOR080W, strain dia2, stronger effect = lower value 1.02 | locus YOR083W, strain WHI5, stronger effect = lower value 1.01 | locus YOR106W, strain vam3, stronger effect = lower value 1.01 | locus YOR136W, strain idh2, stronger effect = lower value 1 | locus YOR144C, strain elg1, stronger effect = lower value 0.988 | locus YOR184W, strain ser1, stronger effect = lower value 0.988 | locus YOR231W, strain MKK1, stronger effect = lower value 0.873 | locus YOR265W, strain rbl2, stronger effect = lower value 0.987 | locus YOR270C, strain vph1, stronger effect = lower value 1.03 | locus YOR290C, strain snf2, stronger effect = lower value 1.02 | locus YOR316C, strain cot1, stronger effect = lower value 0.994 | locus YPL051W, strain arl3, stronger effect = lower value 1.01 | locus YPL078C, strain atp4, stronger effect = lower value 1.01 | locus YPL106C, strain sse1, stronger effect = lower value 1.02 | locus YPL240C, strain hsp82, stronger effect = lower value 1 | locus YPL256C, strain CLN2, stronger effect = lower value 0.911 | locus YPR119W, strain clb2, stronger effect = lower value 0.993 | locus YPR141C, strain kar3, stronger effect = lower value 0.988 | locus YPR163C, strain tif3, stronger effect = lower value 1 | locus YPR167C, strain met16, stronger effect = lower value 0.989 | strain wtn01, stronger effect = lower value 1.03
